Laboratory results published in publication PMC11574364.

What was measured:
Assay in all cases: protein domain microarray probed with biotinylated miRNA; Domain array: 20 mM Tris-HCl pH 7.4, 200 mM KCl, 0.2 mM EDTA, 0.05% NP40, 2 ug/ul heparin, overnight 4 C. ORF array: PBS pH 7.0 with RNase inhibitor, 100 ng RNA; high values mean tight binding
Conditions in all cases: ssRNA
U1SNRNPBP = target: T1, U1SNRNPBP (Homo sapiens, UniProt Q16560)
T1 sequence: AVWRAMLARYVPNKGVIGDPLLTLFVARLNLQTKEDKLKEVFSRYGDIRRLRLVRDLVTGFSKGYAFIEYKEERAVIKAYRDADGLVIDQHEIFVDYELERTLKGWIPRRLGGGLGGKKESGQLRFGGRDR

RBM47 = target: T2, RBM47 (Homo sapiens, UniProt A0AV96)
T2 sequence: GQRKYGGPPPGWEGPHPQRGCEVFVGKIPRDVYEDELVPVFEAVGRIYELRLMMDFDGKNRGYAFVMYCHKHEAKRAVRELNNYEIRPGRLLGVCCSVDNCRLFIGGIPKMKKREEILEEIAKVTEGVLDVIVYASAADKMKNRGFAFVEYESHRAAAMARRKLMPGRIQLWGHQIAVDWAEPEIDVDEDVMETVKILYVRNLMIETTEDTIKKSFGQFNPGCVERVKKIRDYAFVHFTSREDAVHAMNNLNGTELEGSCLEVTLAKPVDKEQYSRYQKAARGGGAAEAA

KHSRP(1-4) = target: T3, KHSRP(1-4) (Homo sapiens, UniProt Q92945)
T3 sequence: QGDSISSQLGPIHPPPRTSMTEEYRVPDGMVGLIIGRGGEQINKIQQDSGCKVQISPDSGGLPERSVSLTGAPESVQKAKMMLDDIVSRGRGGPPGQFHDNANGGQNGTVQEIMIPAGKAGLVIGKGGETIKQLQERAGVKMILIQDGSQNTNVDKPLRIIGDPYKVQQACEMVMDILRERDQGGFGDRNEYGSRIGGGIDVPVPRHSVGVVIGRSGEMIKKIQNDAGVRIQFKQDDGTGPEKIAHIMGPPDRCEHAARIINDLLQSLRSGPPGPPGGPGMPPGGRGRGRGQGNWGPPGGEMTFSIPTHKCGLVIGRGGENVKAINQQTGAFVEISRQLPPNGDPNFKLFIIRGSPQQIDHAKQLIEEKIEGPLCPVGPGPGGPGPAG

RBMS2 = target: T4, RBMS2 (Homo sapiens, UniProt Q15434)
T4 sequence: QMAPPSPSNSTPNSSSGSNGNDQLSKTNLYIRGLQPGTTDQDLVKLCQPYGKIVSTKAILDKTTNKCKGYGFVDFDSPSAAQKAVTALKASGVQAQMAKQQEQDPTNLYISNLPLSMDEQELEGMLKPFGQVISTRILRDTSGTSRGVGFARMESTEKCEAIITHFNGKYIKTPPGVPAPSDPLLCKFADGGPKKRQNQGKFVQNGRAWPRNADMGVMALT

STAU1(1) = STAU1(1) (Homo sapiens, UniProt O95793)
STAU1(1), sequence (O95793 52-182): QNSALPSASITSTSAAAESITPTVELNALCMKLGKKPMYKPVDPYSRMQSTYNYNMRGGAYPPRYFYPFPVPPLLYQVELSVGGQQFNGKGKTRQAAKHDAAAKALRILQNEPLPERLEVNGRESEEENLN

STRBP(1) = target: T5, STRBP(1) (Homo sapiens, UniProt Q96SI9)
T5 sequence: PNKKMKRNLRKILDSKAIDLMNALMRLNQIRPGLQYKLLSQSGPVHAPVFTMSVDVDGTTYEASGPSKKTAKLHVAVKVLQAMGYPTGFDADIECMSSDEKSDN

RALY = RALY (Homo sapiens, UniProt Q9UKM9)
RALY, sequence (Q9UKM9 1-115): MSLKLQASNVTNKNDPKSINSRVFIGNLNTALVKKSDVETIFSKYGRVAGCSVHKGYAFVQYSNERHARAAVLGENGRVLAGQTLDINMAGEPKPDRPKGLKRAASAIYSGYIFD

RBM25 = RBM25 (Homo sapiens, UniProt P49756)
RBM25, sequence (P49756 67-185): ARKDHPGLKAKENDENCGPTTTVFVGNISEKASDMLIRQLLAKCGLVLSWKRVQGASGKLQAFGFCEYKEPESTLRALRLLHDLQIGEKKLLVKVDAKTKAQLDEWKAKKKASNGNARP

RBM21 = target: T6, RBM21 (Homo sapiens, UniProt Q9H6E5)
T6 sequence: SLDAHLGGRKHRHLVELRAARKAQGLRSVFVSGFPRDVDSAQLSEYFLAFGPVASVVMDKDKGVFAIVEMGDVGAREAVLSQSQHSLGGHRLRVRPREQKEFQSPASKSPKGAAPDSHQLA

SART3 = target: T7, SART3 (Homo sapiens, UniProt Q15020)
T7 sequence: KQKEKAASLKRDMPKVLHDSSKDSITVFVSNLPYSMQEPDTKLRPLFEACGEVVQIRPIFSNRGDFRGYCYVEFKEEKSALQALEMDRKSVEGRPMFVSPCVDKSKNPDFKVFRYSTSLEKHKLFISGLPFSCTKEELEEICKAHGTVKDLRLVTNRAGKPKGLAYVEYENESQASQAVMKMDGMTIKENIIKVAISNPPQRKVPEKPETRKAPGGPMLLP

STAU2(4) = target: T8, STAU2(4) (Homo sapiens, UniProt Q9NUL3)
T8 sequence: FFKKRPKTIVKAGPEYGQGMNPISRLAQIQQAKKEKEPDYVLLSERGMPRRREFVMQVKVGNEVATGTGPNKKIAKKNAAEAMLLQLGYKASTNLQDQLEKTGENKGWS

RBM19(1) = target: T9, RBM19(1) (Homo sapiens, UniProt Q9Y4C8)
T9 sequence: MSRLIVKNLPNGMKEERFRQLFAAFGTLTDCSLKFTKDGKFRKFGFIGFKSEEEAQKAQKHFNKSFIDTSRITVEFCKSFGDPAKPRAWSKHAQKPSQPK

RBM11 = target: T10, RBM11 (Homo sapiens, UniProt P57052)
T10 sequence: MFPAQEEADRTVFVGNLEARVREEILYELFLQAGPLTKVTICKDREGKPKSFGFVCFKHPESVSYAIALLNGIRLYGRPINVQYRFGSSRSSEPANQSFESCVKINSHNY

RAVER1 = target: T11, RAVER1 (Homo sapiens, UniProt Q8IY67)
T11 sequence: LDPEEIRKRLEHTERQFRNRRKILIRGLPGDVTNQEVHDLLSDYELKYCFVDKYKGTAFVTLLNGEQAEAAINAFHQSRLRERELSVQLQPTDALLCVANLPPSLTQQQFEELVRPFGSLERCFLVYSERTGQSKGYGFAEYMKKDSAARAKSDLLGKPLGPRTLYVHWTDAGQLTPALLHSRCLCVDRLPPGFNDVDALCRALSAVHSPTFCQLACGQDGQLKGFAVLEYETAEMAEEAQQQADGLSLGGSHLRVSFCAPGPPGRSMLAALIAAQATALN

REXON = target: T12, REXON (Homo sapiens, UniProt Q96IC2)
T12 sequence: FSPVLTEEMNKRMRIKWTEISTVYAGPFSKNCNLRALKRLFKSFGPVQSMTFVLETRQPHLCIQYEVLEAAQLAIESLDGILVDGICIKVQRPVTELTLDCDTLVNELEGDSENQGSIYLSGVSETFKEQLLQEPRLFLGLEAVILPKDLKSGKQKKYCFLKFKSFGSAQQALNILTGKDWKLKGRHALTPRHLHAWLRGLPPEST

IGF2BP2(1-2) = IGF2BP2(1-2) (Homo sapiens, UniProt Q9Y6M1)
IGF2BP2(1-2), sequence (Q9Y6M1 176-362): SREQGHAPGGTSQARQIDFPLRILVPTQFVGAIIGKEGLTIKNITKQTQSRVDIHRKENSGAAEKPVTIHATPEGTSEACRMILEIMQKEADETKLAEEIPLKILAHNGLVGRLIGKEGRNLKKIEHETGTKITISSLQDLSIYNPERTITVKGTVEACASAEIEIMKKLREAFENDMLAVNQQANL

FXR1(1-2) = FXR1(1-2) (Homo sapiens, UniProt P51114)
FXR1(1-2), sequence (P51114 201-372): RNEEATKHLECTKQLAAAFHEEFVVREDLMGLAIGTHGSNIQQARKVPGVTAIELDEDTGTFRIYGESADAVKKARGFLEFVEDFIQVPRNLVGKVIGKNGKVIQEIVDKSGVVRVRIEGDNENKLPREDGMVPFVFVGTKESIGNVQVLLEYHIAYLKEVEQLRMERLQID

RBPMS = RBPMS (Homo sapiens, UniProt Q93062)
RBPMS, sequence (Q93062 1-125): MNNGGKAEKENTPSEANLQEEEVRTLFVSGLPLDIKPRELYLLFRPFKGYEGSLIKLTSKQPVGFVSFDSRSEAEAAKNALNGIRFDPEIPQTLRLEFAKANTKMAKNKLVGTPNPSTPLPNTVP

TRA2B = target: T13, TRA2B (Homo sapiens, UniProt P62995)
T13 sequence: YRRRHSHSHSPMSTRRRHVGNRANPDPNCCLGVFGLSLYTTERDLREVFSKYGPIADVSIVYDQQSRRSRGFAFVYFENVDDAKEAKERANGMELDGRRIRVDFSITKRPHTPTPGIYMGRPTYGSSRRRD

SFRS12 = target: T14, SFRS12 (Homo sapiens, UniProt Q8WXA9)
T14 sequence: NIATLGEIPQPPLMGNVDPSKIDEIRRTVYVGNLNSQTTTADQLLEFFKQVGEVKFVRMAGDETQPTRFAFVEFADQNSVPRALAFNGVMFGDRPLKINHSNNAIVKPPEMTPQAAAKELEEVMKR

Row | Sequence | binding signal (U1SNRNPBP) | binding signal (RBM47) | binding signal (KHSRP(1-4)) | binding signal (RBMS2) | binding signal (STAU1(1)) | binding signal (STRBP(1)) | binding signal (RALY) | binding signal (RBM25) | binding signal (RBM21) | binding signal (SART3) | binding signal (STAU2(4)) | binding signal (RBM19(1)) | binding signal (RBM11) | binding signal (RAVER1) | binding signal (REXON) | binding signal (IGF2BP2(1-2)) | binding signal (FXR1(1-2)) | binding signal (RBPMS) | binding signal (TRA2B) | binding signal (SFRS12)
1 | UGAGGUAGUAGGUUGUAUGGUU | 99.4 ± 1.25 fluorescence intensity | 41.2 ± 0.636 fluorescence intensity | 786 ± 28.3 fluorescence intensity | 91.7 ± 4.18 fluorescence intensity | 44.5 ± 1.05 fluorescence intensity | 62.8 ± 0.686 fluorescence intensity | 1750 ± 31.6 fluorescence intensity | 63.1 ± 0.806 fluorescence intensity | 53.6 ± 2.81 fluorescence intensity | 51.5 ± 2.31 fluorescence intensity | 168 ± 2.52 fluorescence intensity | 519 ± 35.8 fluorescence intensity | 36.7 ± 5.74 fluorescence intensity | 26.62 ± 0.0495 fluorescence intensity | 102 ± 6.23 fluorescence intensity | 26.07 ± 0.24 fluorescence intensity | 95 ± 11.4 fluorescence intensity | 145 ± 43.8 fluorescence intensity | 1050 ± 32.8 fluorescence intensity | 264 ± 26.8 fluorescence intensity
2 | AGAGGUAGUAGGUUGCAUAGUU | 63.6 ± 1.29 fluorescence intensity | 29.82 ± 0.276 fluorescence intensity | 951 ± 76.8 fluorescence intensity | 79.9 ± 6.82 fluorescence intensity | 25.68 ± 0.0778 fluorescence intensity | 34.2 ± 1.84 fluorescence intensity | 1628 ± 11.4 fluorescence intensity | 39.5 ± 3.96 fluorescence intensity | 34.33 ± 0.0778 fluorescence intensity | 36.8 ± 2.71 fluorescence intensity | 100.36 ± 0.0283 fluorescence intensity | 400 ± 17.2 fluorescence intensity | 28 ± 4.14 fluorescence intensity |  | 106 ± 7.17 fluorescence intensity | 23 ± 1.49 fluorescence intensity | 46.8 ± 0.523 fluorescence intensity | 754 ± 55.2 fluorescence intensity | 1220 ± 41.8 fluorescence intensity | 364 ± 21 fluorescence intensity
3 | CAGUGCAAUGAUGAAAGGGCAU | 46.4 ± 1.24 fluorescence intensity | 26.2 ± 2.96 fluorescence intensity | 675 ± 8.46 fluorescence intensity | 39 ± 3.47 fluorescence intensity |  | 37.99 ± 0.283 fluorescence intensity | 332 ± 5.22 fluorescence intensity | 36 ± 0.488 fluorescence intensity | 38.1 ± 3.22 fluorescence intensity | 29.6 ± 6.57 fluorescence intensity | 92.53 ± 0.0283 fluorescence intensity | 249 ± 33.6 fluorescence intensity | 25.7 ± 8.53 fluorescence intensity |  | 88.4 ± 1.34 fluorescence intensity | 24.1 ± 3.02 fluorescence intensity | 111.8 ± 0.544 fluorescence intensity | 844 ± 72.7 fluorescence intensity | 656 ± 15.9 fluorescence intensity | 243 ± 4.09 fluorescence intensity
4 | UGAGGUAGUAGGUUGUAUAGUU |  |  | 419 ± 11.8 fluorescence intensity | 24.7 ± 2.59 fluorescence intensity |  |  | 789 ± 24.3 fluorescence intensity |  |  |  | 31.34 ± 0.269 fluorescence intensity | 132 ± 21 fluorescence intensity |  | 21.1 ± 4.28 fluorescence intensity | 30.1 ± 0.375 fluorescence intensity |  | 34.3 ± 0.7 fluorescence intensity | 63.4 ± 5.39 fluorescence intensity | 97.2 ± 22.2 fluorescence intensity | 44.9 ± 2.62 fluorescence intensity
5 | UAGCUUAUCAGACUGAUGUUGA |  |  | 192 ± 3.5 fluorescence intensity |  |  |  | 591 ± 33.9 fluorescence intensity |  |  |  |  | 37.3 ± 6.15 fluorescence intensity |  |  |  |  | 31.1 ± 0.919 fluorescence intensity |  |  | 30.2 ± 10.4 fluorescence intensity
6 | UGAGGUAGUAGGUUGUGUGGUU | 130 ± 6.12 fluorescence intensity | 53 ± 7.04 fluorescence intensity | 992.47 ± 0.686 fluorescence intensity | 95.1 ± 1.34 fluorescence intensity | 69.7 ± 6.19 fluorescence intensity | 125 ± 14.3 fluorescence intensity | 1730 ± 54.9 fluorescence intensity | 98.3 ± 20.9 fluorescence intensity | 63.5 ± 6.73 fluorescence intensity | 113 ± 30.2 fluorescence intensity | 275.8 ± 2.53 fluorescence intensity | 592 ± 96.6 fluorescence intensity | 26.6 ± 2.58 fluorescence intensity | 22.3 ± 5.17 fluorescence intensity | 198.5 ± 0.0919 fluorescence intensity | 31.4 ± 2.92 fluorescence intensity | 436 ± 32.2 fluorescence intensity | 168 ± 4.32 fluorescence intensity | 748 ± 54 fluorescence intensity | 314 ± 21.7 fluorescence intensity
